Results from the supplement of paper PMC13380429.

Test system: Vero E6 infected with SARS-CoV-2
Assay: inhibition of SARS-CoV-2 cytopathic effect; higher = more antiviral protection, active = above 15
Conditions: 48 h

Measured: inhibition of SARS-CoV-2 cytopathic effect

CN1[C@@H]2CC[C@H]1C[C@@H](OC(=O)[C@H](CO)c1ccccc1)C2 [hyoscyamine]
inactive: 1 nM 1.06% | 8.33 nM -0.12% | 100 nM 0.93% | 833.33 nM -0.12% | 10000 nM -0.51%

COC(=O)[C@H](NC(=O)c1cc(-c2ccccc2)nc2ccccc12)c1ccccc1
inactive: 1 nM 2.67% | 8.33 nM 2.5% | 100 nM 0.38% | 833.33 nM 0.39% | 10000 nM 1.12%

CC(=O)Nc1c(I)c(C(=O)O)c(I)c(N(C)C(C)=O)c1I [metrizoic-acid]
inactive: 1 nM -1.11% | 8.33 nM 0.34% | 100 nM 0.21% | 833.33 nM 2.48% | 10000 nM 1.65%

CC(C)[C@@H](CS(=O)(=O)C(C)C)N1C(=O)[C@@](C)(CC(=O)O)C[C@H](c2cccc(Cl)c2)[C@H]1c1ccc(Cl)cc1
inactive: 1 nM 2.3% | 8.33 nM 3.7% | 100 nM 3.54% | 833.33 nM 4.65% | 10000 nM 4.3%

C[C@H](C[C@H](N)C(=O)O)C(=O)O
inactive: 1 nM -1.19% | 8.33 nM -0.93% | 100 nM -1.73% | 833.33 nM -0.6% | 10000 nM -0.35%

CC(C(=O)O)c1ccc2c(c1)Cc1cccnc1O2 (stereo not given) [pranoprofen]
inactive: 1 nM -0.06% | 8.33 nM 4.49% | 100 nM 2.65% | 833.33 nM 1.95% | 10000 nM -1.17%

Cc1ccc(NC(=O)c2cccc(C(C)(C)C#N)c2)cc1Nc1ccc2ncn(C)c(=O)c2c1
inactive: 1 nM 1.24% | 8.33 nM 2.77% | 100 nM -0.67% | 833.33 nM -2.75% | 10000 nM -1.17%

N=C(N)S/C=C\C(=O)O
inactive: 1 nM 1.98% | 8.33 nM 0.81% | 100 nM -2.6% | 833.33 nM -1.03% | 10000 nM -0.56%

Cn1c(N2CCCCS2(=O)=O)nc(C(=O)NCc2ccc(F)cc2)c(O)c1=O
inactive: 1 nM -0.4% | 8.33 nM -1.76% | 100 nM -4.2% | 833.33 nM -0.06% | 10000 nM -1.72%

COc1cc2c(cc1OC)[C@@H](Cc1cc(OC)c(OC)c(OC)c1)[N+](C)(CCCOC(=O)CC/C=C/CCC(=O)OCCC[N+]1(C)CCc3cc(OC)c(OC)cc3[C@H]1Cc1cc(OC)c(OC)c(OC)c1)CC2 (stereo not given in full) [mivacurium]
inactive: 1 nM -2.73% | 8.33 nM -1.95% | 100 nM 2.74% | 833.33 nM 3.32% | 10000 nM 0.83%

NCC(CS(=O)(=O)O)c1ccc(Cl)cc1 (stereo not given) [saclofen]
inactive: 1 nM 0.43% | 8.33 nM 0.42% | 100 nM -1.16% | 833.33 nM 4.89% | 10000 nM 1.7%

N=C(C[C@@H](O)COc1ccccc1-c1ccccc1)N1CCCCC1
inactive: 1 nM -5.21% | 8.33 nM -4.99% | 100 nM 0.04% | 833.33 nM -2.13% | 10000 nM -2.77%

CC(C)C(=O)OC[C@@]1(N=[N+]=[N-])O[C@@H](n2ccc(N)nc2=O)[C@H](OC(=O)C(C)C)[C@@H]1OC(=O)C(C)C [balapiravir]
inactive: 1 nM 2.39% | 8.33 nM 1.09% | 100 nM 0.61% | 833.33 nM -0.11% | 10000 nM 0.76%

C[C@H]1[C@H](NC(=O)/C(=N\OC(C)(C)C(=O)O)c2csc(N)n2)C(=O)N1S(=O)(=O)O [aztreonam]
active: 8.33 nM 20%
inactive: 1 nM 3.78% | 100 nM 1.14% | 833.33 nM -1.55% | 10000 nM 0.92%

Cc1c2oc3c(C)ccc(C(=O)N[C@@H]4C(=O)N[C@H](C(C)C)C(=O)N5CCC[C@H]5C(=O)N(C)CC(=O)N(C)[C@@H](C(C)C)C(=O)O[C@@H]4C)c3nc-2c(C(=O)N[C@@H]2C(=O)N[C@H](C(C)C)C(=O)N3CCC[C@H]3C(=O)N(C)CC(=O)N(C)[C@@H](C(C)C)C(=O)O[C@@H]2C)c(N)c1=O [dactinomycin]
inactive: 1 nM -0.42% | 8.33 nM 3.96% | 100 nM -3.53% | 833.33 nM -8.77% | 10000 nM -14.8%

Nc1cccc2c(=O)[nH][nH]c(=O)c12 [monosodium-alpha-luminol]
inactive: 1 nM -0.8% | 8.33 nM 0.14% | 100 nM -1.27% | 833.33 nM -0.92% | 10000 nM 2.06%

NS(=O)(=O)c1cc(Cl)c(Cl)c(S(N)(=O)=O)c1 [diclofenamide]
inactive: 1 nM -2.99% | 8.33 nM -2.1% | 100 nM -3.44% | 833.33 nM 0.21% | 10000 nM -2.7%

Cc1cc(C)cc(C(=O)NOCCCCCC(=O)NO)c1
inactive: 1 nM 2.07% | 8.33 nM -0.95% | 100 nM -1.04% | 833.33 nM -9.5% | 10000 nM -23.1%

COP(=O)(OC)OC(c1ccc(Cl)cc1)P(=O)(OC)OC (stereo not given) [mifobate]
inactive: 1 nM -4.41% | 8.33 nM -10.9% | 100 nM -3.08% | 833.33 nM -2.04% | 10000 nM -5%

C[C@H]1N=C(N(C)C)N=C(N)N1 [imeglimin]
inactive: 1 nM 1.51% | 8.33 nM 1.14% | 100 nM 0.07% | 833.33 nM 0.43% | 10000 nM -0.77%

CN(C)CCc1c[nH]c2ccc(CS(=O)(=O)N3CCCC3)cc12 [almotriptan]
inactive: 1 nM -0.13% | 8.33 nM 1.33% | 100 nM -0.24% | 833.33 nM 0.04% | 10000 nM -2.87%

CON(C)C(=O)[C@H](O)[C@H](Cc1ccccc1)NC(=O)c1cc2cc(Cl)ccc2[nH]1
inactive: 1 nM -0.47% | 8.33 nM 0.53% | 100 nM 1.7% | 833.33 nM 1.24% | 10000 nM 4.39%

Cc1cc(C(C#N)c2ccc(Cl)cc2)c(Cl)cc1NC(=O)c1cc(I)cc(I)c1O (stereo not given) [closantel]
inactive: 1 nM 0.26% | 8.33 nM 1.55% | 100 nM 1.07% | 833.33 nM 3.04% | 10000 nM 5.87%

Cc1ccc(F)c(NC(=O)Nc2ccc(-c3cccc4[nH]nc(N)c34)cc2)c1 [linifanib]
inactive: 1 nM -2.72% | 8.33 nM -3.15% | 100 nM -4.95% | 833.33 nM -2.75% | 10000 nM -2.71%

O=C1NC(=O)[C@@H](c2cn3c4c(cccc24)CCC3)[C@@H]1c1c[nH]c2ccccc12 [tivantinib]
inactive: 1 nM -0.36% | 8.33 nM -0.11% | 100 nM -2.57% | 833.33 nM -1.94% | 10000 nM 2.92%

O=C(Nc1nc2ccc(NC(=O)C34CC5CC(CC(C5)C3)C4)cc2s1)c1ccccc1
inactive: 1 nM 1.55% | 8.33 nM 3.1% | 100 nM 0.95% | 833.33 nM 2.14% | 10000 nM -6.77%

N#CC(Cc1ccc(O)cc1)c1ccc(O)cc1 (stereo not given) [diarylpropionitrile]
inactive: 1 nM -1.07% | 8.33 nM 1.57% | 100 nM -1.11% | 833.33 nM -3.56% | 10000 nM -1.54%

CN(C)[C@@H]1C(O)=C(C(N)=O)C(=O)[C@@]2(O)C(O)=C3C(=O)c4c(O)ccc(Cl)c4[C@@H](O)[C@H]3C[C@@H]12 [demeclocycline]
inactive: 1 nM 1.68% | 8.33 nM 1.08% | 100 nM 0.96% | 833.33 nM 1.19% | 10000 nM 2.34%

O=C1NN(C(=O)Nc2ccc(Br)cc2)[C@@H](c2ccccc2)[C@@H]1c1ccccc1
inactive: 1 nM 0.57% | 8.33 nM 1.35% | 100 nM -2.12% | 833.33 nM -0.26% | 10000 nM -1.96%

CCCc1cc(=O)[nH]c(=S)[nH]1 [propylthiouracil]
inactive: 1 nM 3.65% | 8.33 nM -8.68% | 100 nM 2.66% | 833.33 nM 2.01% | 10000 nM -1.99%

C#Cc1cnc2nc(O)n(C(CC)CC)c2n1 [tirasemtiv]
inactive: 1 nM 1.57% | 8.33 nM -0.65% | 100 nM 1.78% | 833.33 nM 2.57% | 10000 nM -1.21%

CC(=O)[C@@]12O[C@](C)(c3ccccc3)O[C@@H]1C[C@H]1[C@@H]3CCC4=CC(=O)CC[C@]4(C)[C@H]3CC[C@@]12C [algestone-acetophenide]
inactive: 1 nM 0.43% | 8.33 nM 0.88% | 100 nM 1.95% | 833.33 nM 2.43% | 10000 nM 2.91%

CC(CNS(=O)(=O)C(C)C)c1ccc(-c2ccc(C#N)cc2)cc1 (stereo not given)
inactive: 1 nM -2% | 8.33 nM 0.02% | 100 nM 0.68% | 833.33 nM 0.84% | 10000 nM 0.85%

CCn1c2ccccc2c2cc(CNCc3ccccc3OC)ccc21
inactive: 1 nM 3.14% | 8.33 nM 2.16% | 100 nM 0.25% | 833.33 nM -1.14% | 10000 nM -6.1%

C#C[C@]1(O)CC[C@H]2[C@@H]3CCC4=CC(=O)CC[C@@H]4[C@H]3C(=C)C[C@@]21CC [etonogestrel]
inactive: 1 nM -0.26% | 8.33 nM -1.3% | 100 nM -4.31% | 833.33 nM -3.15% | 10000 nM -3.98%

Cc1ccc(OC[C@@H](O)[C@H](C)NC(C)C)c2c1CCC2 (racemic)
inactive: 1 nM -1.05% | 8.33 nM -1.6% | 100 nM -1.43% | 833.33 nM -0.36% | 10000 nM -1.51%

CN[C@@H](C)C(=O)N[C@H]1CCCC[C@H]2CC[C@@H](C(=O)N[C@@H](c3ccccc3)c3cn(CCCCc4ccc(CCCCn5cc([C@@H](NC(=O)[C@@H]6CC[C@@H]7CCCC[C@H](NC(=O)[C@H](C)NC)C(=O)N76)c6ccccc6)nn5)cc4)nn3)N2C1=O
inactive: 1 nM -2.38% | 8.33 nM -0.21% | 100 nM -2.09% | 833.33 nM -4.99% | 10000 nM -13.1%
